Measurements as given in PubChem BioAssay AID493231 (Broad Institute, 2011).
Results with a measured potency or affinity are listed apart. A number with no mark means an inactive call. How the calls were made is not given here.

molecular target: Acyl-homoserine lactone acylase PvdQ (Pseudomonas aeruginosa (strain ATCC 15692 / DSM 22644 / CIP 104116 / JCM 14847 / LMG 12228 / 1C / PRS 101 / PAO1)) (UniProt Q9I194); assay: P. aeruginosa PvdQ acylase inhibitors, dose response, biochemical, fluorescence, plate reader and imaging, cherry-picks (AID 493231); conditions: purified PvdQ acylase, fluorogenic substrate; series mostly up to 10 µM; activity change, negative = inhibition: at the top concentration;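 further: 0% = neutral control wells and -100% = reference inhibitor wells; more negative values mean stronger inhibition of the acylase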
Sequence (Q9I194 whole entry, looked up): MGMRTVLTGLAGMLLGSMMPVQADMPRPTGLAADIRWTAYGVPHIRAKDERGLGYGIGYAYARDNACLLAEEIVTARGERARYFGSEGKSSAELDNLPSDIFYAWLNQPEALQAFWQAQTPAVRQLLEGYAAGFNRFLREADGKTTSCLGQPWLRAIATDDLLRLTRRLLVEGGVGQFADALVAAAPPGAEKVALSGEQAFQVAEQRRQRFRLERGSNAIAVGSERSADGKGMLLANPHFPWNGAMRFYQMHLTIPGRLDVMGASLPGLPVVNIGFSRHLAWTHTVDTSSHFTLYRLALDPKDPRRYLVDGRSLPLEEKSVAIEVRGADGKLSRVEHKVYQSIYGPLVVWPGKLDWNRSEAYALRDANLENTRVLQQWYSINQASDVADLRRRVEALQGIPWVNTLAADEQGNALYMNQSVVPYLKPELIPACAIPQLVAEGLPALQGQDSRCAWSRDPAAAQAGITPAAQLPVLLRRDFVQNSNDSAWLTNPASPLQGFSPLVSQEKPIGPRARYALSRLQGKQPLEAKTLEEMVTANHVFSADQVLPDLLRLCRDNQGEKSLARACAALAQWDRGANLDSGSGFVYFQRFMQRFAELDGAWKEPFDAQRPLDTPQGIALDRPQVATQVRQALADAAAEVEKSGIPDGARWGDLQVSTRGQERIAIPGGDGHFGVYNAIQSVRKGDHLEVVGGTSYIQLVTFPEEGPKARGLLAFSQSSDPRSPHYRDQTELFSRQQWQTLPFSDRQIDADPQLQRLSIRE

SMILES	activity change, negative = inhibition
CCOC(=O)c1cc(-c2cccc([N+](=O)[O-])c2)on1	-8.55 unspecified
CN(C)C(=O)Nc1ccccc1	-5.76 unspecified
Cc1ccc(S(=O)(=O)NCc2ccccn2)cc1C	8.94 unspecified
O=C(c1ccc(-c2ccccc2)cc1)C1CCCN(C(=O)c2cncs2)C1 (stereo not drawn)	8.65 unspecified
O=c1[nH]c(C2CCN(S(=O)(=O)c3ccc(C(F)(F)F)cc3)CC2)nc2c1nnn2Cc1ccc(F)cc1	0.781 unspecified
CC1=C(C(=O)Nc2ccccc2)C(c2coc3ccccc3c2=O)C2=C(CCCC2=O)N1 (stereo not drawn)	7.59 unspecified
c1ccc2sc(-c3ccc4c(c3)OCO4)nc2c1	8.16 unspecified
CCOC(=O)/C(C#N)=C/c1c(N2CCCCCC2)nc2ccccn2c1=O	-0.405 unspecified
CC(C)Cn1nc(C(=O)Nc2nnc(C3CC3)s2)c2ccccc2c1=O	0.75 unspecified
CC(=O)N/N=C/c1c(C)[nH]n(-c2ccccc2)c1=O	-7.85 unspecified
COc1ccc(CCNC(=O)c2cccc(S(=O)(=O)N3CCc4ccccc4C3)c2)cc1	1.84 unspecified
COc1ccc(C(=O)N/N=C/c2ccc(OC)c(CN3CCCc4ccccc43)c2)cc1	4.56 unspecified
O=C(CCCN1C(=O)/C(=C/c2ccccc2)SC1=S)Nc1ccccc1O	3.81 unspecified
O=[N+]([O-])c1ccc2c(c1)Cc1cc(F)ccc1-2	-4.84 unspecified
Cc1cc(C)nc(NS(=O)(=O)c2ccc(NC(=O)c3ccc(N4C(=O)CCC4=O)cc3)cc2)n1	3.67 unspecified
CN1CCN(C(=O)c2cccn(Cc3ccc(C(F)(F)F)cc3)c2=O)CC1	8 unspecified
Cc1ccc(-c2nc(CN(C)Cc3cccc4cnccc34)c(C)o2)s1	-7.83 unspecified
O=C1/C(=C/c2cccc([N+](=O)[O-])c2)Oc2cc(O)ccc21	-11.7 unspecified
